In PubChem BioAssay (Tox21):
Inconclusive results are not listed. A call without a number means that no potency is given here. Activity calls are given as the source filed them. The call rests on the fitted dose curve; in most records, active means well fitted activation curve with a large enough effect in the repeat runs; inconclusive means weak or mixed curves; inactive means flat fitted curve, though single readings scatter.

Assay: A CellTox Green Cytotoxicity Assay to monitor cytotoxicity in HEK293 cells - 24 hour (AID 1224875); further: nearly all actives have a fitted effect of over 45% in size
Conditions: CellTox Green fluorescence; series mostly up to 76.8 µM
Description: National Center for Advancing Translational Sciences [NCATS]
NIH Chemical Genomics Center [NCGC]
U.S. Environmental Protection Agency [EPA]
National Institutes of Environmental Health Sciences [NIEHS]
National Toxicology Program [NTP]
Cell-based models are critical for drug discovery. Determining the natural cytotoxic effects resulting from test compounds is an essential research activity. A CellTox Green Cytotoxicity Assay to monitor cytotoxicity in real time of continues cell culture during 40 hours of the compound treatment was used to screen Tox21 10K library compounds in Hek293 cells. CellTox Green Cytotoxicity Assay is a nonlytic, homogeneous, biofluorescent method to measure cytotoxicity in cell culture after experimental manipulation. The assay system uses a proprietary asymmetric cyanine dye that is excluded from viable cells but preferentially stains the dead cell's DNA. […] Viable cells produce no appreciable increases in fluorescence. Therefore, the fluorescence signal produced by the binding interaction with dead cell DNA is proportional to cytotoxicity.
The mixture of Hek293 cell suspension and reagents were dispensed at 600cells/6 ul/well in 1536-well tissue culture treated black solid bottom plates using a Multidrop dispenser. After the assay plates were incubated at a 37 C/5% CO2 incubator for 5 hours, 23 nL of compounds dissolved in DMSO, positive and negative controls was transferred to the assay plate by a pintool work station. The plates were incubated at 37 C for 40 hours. The fluorescence intensity were measured at 0h, 8h, 16h, 24h, 32h and 40h time points using ViewLux plate reader during compound treatment.
Potency means the concentration at half of the fitted maximal effect.

| SMILES | Potency | activity change |
| --- | --- | --- |
| Cn1cc(S(C)=O)c(=O)c2ccc(F)cc21 (stereo not given) | inactive | – |
| C=C(C)CS(=O)(=O)O | inactive | – |
| CCC(C)S (stereo not given) | – | 2.02% [at 2.72 µM, active compounds read high] (inactive) |
| CO[Si](CCCOCC1CO1)(OC)OC (stereo not given) | inactive | – |
| N#Cc1ccc(C2CCCc3cncn32)cc1 (stereo not given) | inactive | – |
| N=c1nc(N2CCCCC2)cc(N)n1O | inactive | – |
| CCC=O | inactive | – |
| O=C1NC(=O)[C@@]2(CCOc3ccc(F)cc32)N1 | inactive | – |
| CCOC(=O)c1ccc(C)cc1 | inactive | – |
| CCCC(=O)O[C@]1(C(=O)CO)CC[C@H]2[C@@H]3CCC4=CC(=O)CC[C@]4(C)[C@H]3[C@@H](O)C[C@@]21C | inactive | – |
| CCS(=O)(=O)c1ccc(OC)c(C(=O)OC)c1 | inactive | – |
| C/C=C(\C)C#N | inactive | – |
| Cc1cnc(NS(=O)(=O)c2ccc(N)cc2)nc1 | inactive | – |
| NC(=O)c1ccc(N)cc1 | inactive | – |
| CN(C)CCCSc1ccccc1NC(=O)/C=C/c1ccccc1 | 19 µM (active) | – |
| Cc1ccc(Cl)cc1Cl | inactive | – |
| CC(=O)OCC(CCn1cnc2cnc(N)nc21)COC(C)=O | inactive | – |
| CN1CCC(=C2c3ccccc3CC(=O)c3sccc32)CC1 | inactive | – |
| CCCCCOC(=O)CCCCC | inactive | – |
| CC(C)NC(=O)NC(C)C | inactive | – |

| SMILES | Potency | activity change |
| --- | --- | --- |
| O=C(CCCN1CCC(O)(c2cccc(C(F)(F)F)c2)CC1)c1ccc(F)cc1 | inactive | – |
| CC(C)CNCC(C)C | inactive | – |
| O=C1CCCCCCCCCCCN1 | inactive | – |
| CCN(CC)CCOCCOC(=O)C1(c2ccccc2)CCCC1 | inactive | – |
| CC(C)CCCC(C)N (stereo not given) | inactive | – |
| FC1(F)C(F)(F)C(F)(F)C2(F)C(F)(F)C(F)(F)C(F)(F)C(F)(F)C2(F)C1(F)F (stereo not given) | inactive | – |
| c1ccc([C@H]2CN3CCSC3=N2)cc1 | inactive | – |
| ClC(Cl)(Br)Br | inactive | – |
| COCCCOCCCOC | inactive | – |
| C=C1CC[C@H]2C[C@@H]1C2(C)C | inactive | – |
| CC(NC(CCc1ccccc1)C(=O)O)C(=O)N1C(=O)N(C)CC1C(=O)O (stereo not given) | inactive | – |
| O=C(O)CNC(=O)c1ccc([N+](=O)[O-])cc1 | inactive | – |
| Cc1sccc1Br | inactive | – |
| COc1ccccc1OCC(O)CN1CCN(CC(=O)Nc2c(C)cccc2C)CC1 (stereo not given) | inactive | – |
| C[N+](C)(C)CC(O)CC(=O)[O-] (stereo not given) | inactive | – |
| CCOc1ccc(C(=O)OCCN(CC)CC)cc1 | inactive | – |
| CCOC(=O)Nc1ccc(NCc2ccc(F)cc2)nc1N | inactive | – |
| CC1=CC(C)C(C=O)CC1 (stereo not given) | inactive | – |
| CCCCC(CC)COC(=O)c1ccccc1O (stereo not given) | inactive | – |
| CC(=O)c1ccccc1O | inactive | – |
